# Screens (PubChem)
# Most compounds without a hit are left out; they make up all but 4.8% or so of the library.
# DAX1 inh-1 – NR0B1 (DAX1) inhibition | 340,000 tested, 0.99% active | HEK293 Gal4-DAX1 luciferase reporter, luminescence | inhibition, % at 6.75 µM;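 active = inhibition above the mean over all tested compounds plus 3 SD, cut at about 4.2% in these data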;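 also: 0% = DAX1-transfected cells with DMSO and 100% = empty-vector control cells with DMSO; inhibition shows as a rise in luminescence from relieved DAX1 repression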
# Target sequence (P51843 207-470 limits assumed): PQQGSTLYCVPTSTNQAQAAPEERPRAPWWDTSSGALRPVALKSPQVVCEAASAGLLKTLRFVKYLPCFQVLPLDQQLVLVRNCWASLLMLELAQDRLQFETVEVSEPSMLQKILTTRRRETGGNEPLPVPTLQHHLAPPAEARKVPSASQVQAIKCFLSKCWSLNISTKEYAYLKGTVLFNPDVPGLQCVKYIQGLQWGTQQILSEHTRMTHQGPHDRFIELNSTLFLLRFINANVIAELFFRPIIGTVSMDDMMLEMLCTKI
# SMARCA2 activ – activators of SMARCA2 function; MG213 cells, MMTV-luciferase reporter, dexamethasone, overnight; activation, % at 9.1 µM; 370,000 tested, 1% active; AID 652017; in the data active = activation above about 7.8%;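 also: 0% = vehicle wells and 100% = reference activator wells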
# hcDAF-12 act – activators of H. contortus DAF-12 nuclear receptor; HEK293 hcDAF-12 lit1-tk-luc reporter, luminescence; 0% DMSO, 100% Δ7-dafachronic acid; activation, % at 6.8 µM; 370,000 tested, 1.4% active;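 active = activation above the mean of all tested compounds plus 3 SD, cut at about 5.5% in these data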;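 also: 100% = response to 3 µM Δ7-dafachronic acid high control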
# hgDAF12 agonist – hgDAF-12 agonism, primary luciferase screen | HEK293 GAL4-hgDAF12 UAS-luciferase reporter, agonist luminescence; normalized to butyrate control | activation, % at 6.8 µM | 370,000 tested, 1.8% active | AID 687014;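 active = activation above a cutoff set at the mean of all screened compounds plus 3 SD, cut at about 10% in these data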;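 also: 0% = DMSO wells and 100% = sodium butyrate wells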
# DAX1 inh-2 – inhibitors of DAX1 repression of SF-1 activated StAR promoter. HEK293T StAR-luciferase reporter, SF-1/DAX-1 repression relief. AID 652010. inhibition, % at 6.8 µM. 370,000 tested, 1.1% active;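 active = inhibition above the mean over all tested compounds plus 3 SD, cut at about 3.6% in these data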;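 also: 0% = DAX-1 cells with DMSO and 100% = cells lacking DAX-1 with DMSO; higher inhibition means more luminescence from relief of DAX-1 repression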
# ssDAF-12 act – S. stercoralis DAF-12 activation, primary screen. HEK293 ssDAF-12/GRIP1 lit1-tk-luc reporter, luminescence; % of 3 µM dafachronic acid response. activation, % at 6.8 µM. 370,000 tested, 1% active;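 active = activation above the mean over all tested compounds plus 3 SD, cut at about 0.9% in these data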;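 also: 0% = DMSO-only wells and 100% = 3 µM delta7-dafachronic acid wells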
# * marks the source's active call; other numbers are inactive results; . = no result given.
SMILES,DAX1 inh-1,SMARCA2 activ,hcDAF-12 act,hgDAF12 agonist,DAX1 inh-2,ssDAF-12 act
CCOC(=O)CC1CCCCN1Cc1cn[nH]c1-c1ccc(F)cc1F (centres undefined),4.7*,-3,-2,-4,0,-1
COc1cccc(NC(=O)Nc2cc(C)ccc2F)c1,0,2,0,6,1,-1
O=C(Cc1c(F)cccc1Cl)Nc1nc2ccccc2s1,1,2,0,6,0,-2
CCn1c(=O)c(C(=O)Nc2ccccc2C)c(O)c2ccccc21,1,-2,4,3,0,1.4*
Cc1cccc(NC(=O)Nc2ccc(C)c(C)c2)n1,2,5,6.2*,7,1,1
O=C(Nc1ccc([N+](=O)[O-])cc1)N1CCCCCC1,1,0,0,1,4.1*,-1
Cc1ccc2nc(N/N=C/c3ccco3)cc(C)c2c1,1,4,3,11*,2,-1
Cc1ccccc1C(=O)Nc1ccc(Cl)cn1,3,0,2,10,1,-1
CC(=O)NC1(c2ccccc2)CCN(c2cc(C)nc(-c3ccccc3)n2)CC1,-4,0,-3,-4,-1,7.3*
O=C(COC(=O)/C=C/c1cnc2ccccc2n1)NCC(F)(F)F,0,-2,1,-2,0,-1
CCOc1ccc(S(=O)(=O)N2CC(=O)Nc3ccccc32)cc1C#N,4.3*,-2,-1,2,0,-1
COCCCn1c(=O)c2sccc2n(Cc2ccccc2)c1=O,0,-5,-2,-1,0,-1
CC(C)(C)SCCNC(=O)/C=C/c1ccc(F)cc1,2,5,2,8,1,1.4*
COc1ccc(Cn2c(N)c(C#N)c3nc4ccccc4nc32)cc1,0,-1,0,-3,-1,-1
Cc1ccccc1-c1nnc(SCC(=O)N2CCCC2)o1,0,7,1,11*,1,0
Cc1ccc(S(=O)(=O)N2[C@@H](c3ccc(C#N)cc3)C(C(=O)O)=C[C@H]2CC2CCCC2)cc1,0,0,1,3,1,-1
Cc1sc(CO)c(Sc2ccccc2)c1C(=O)O,.,-1,6.0*,-1,0,0
Clc1cccc(/C=N\Nc2nccs2)c1,1,2,4,11*,2,0.9*
CCOC(=O)C1CN(C(C)(C)C)C(=O)C1=O (centres undefined),0,-2,1,0,0,-1
COc1ccccc1NC(=S)NC(=O)/C=C/c1ccco1,1,3,1,2,0,0
COc1ccc(/C=N/N=C2/NC(=O)C(CC(=O)O)S2)cc1OS(=O)(=O)c1ccccc1 (centres undefined),1,2,0,1,-1,-2
O=C(O)c1ccc(N/N=C/c2ccc(-c3ccc(Br)cc3)o2)cc1,1,-1,1,5,1,-1
CC(C)CCN1C(Nc2ccccc2)=NC[C@@H]1CC(C)C,1,1,6.3*,1,-1,0
O=C(c1ccccc1)c1ccc(-c2ccc(O)cc2)cc1,0,2,-1,5,1,0
COc1ccccc1C(CNC(=O)c1cccc(S(=O)(=O)NCc2ccccc2)c1)N(C)C (centres undefined),4.8*,-1,0,0,0,-1
SMILES,DAX1 inh-1,SMARCA2 activ,hcDAF-12 act,hgDAF12 agonist,DAX1 inh-2,ssDAF-12 act
CCOC(=O)C1CCCN(C(=O)c2ccc3oc(CCc4ccccc4)nc3c2)C1 (centres undefined),0,-2,0,8,0,-1
COCCC(=O)N1CCC(C(=O)Nc2ccc(Oc3ccccc3)nc2)CC1,0,-2,5.8*,3,0,-1
COC(=O)c1ccc2nc(-c3ccc(C)cc3)c(Cc3cccc(Cl)c3)n2c1,.,0,1,1,0,0
c1ccc(-c2cc(-c3nc(-c4ccccn4)no3)c3ccccc3n2)cc1,1,-4,0,0,1,-1
COc1ccc(-c2cc(=O)oc3c(C)c(OCc4nn[nH]n4)ccc23)cc1,7.3*,0,-1,-2,1,-1
O=c1c2ccccc2nc2sc(Nc3cccc(Cl)c3)nn12,0,2,2,1,0,0
O=C(NNS(=O)(=O)c1ccc(Br)cc1)c1csnn1,5.1*,-5,0,0,0,0
